According to PubChem BioAssay (NCI):
This is part of a sample that, as a whole, favours compounds with a hit. Of some 83,000 tested, about 20% had one in any assay.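 Plates (96-well) were seeded with cells, treated with compound at one concentration, and incubated for 48 hours before percent growth was determined.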 Unmarked numbers belong to inactive results. Calls of active or inactive are those of the source. Rule for the calls: active = growth percent below 10; inactive = the rest.

system: ACHN renal; assay: NCI-60 one-dose screen, 48 h (100 = growth as untreated, 0 = no growth, -100 = all killed); settings: 10 µM unless noted

Row | SMILES | growth
1 | COc1ccccc1N1CCN(CC(O)COc2c(Br)c(Br)c(Br)c3c2OC(C)(C)C3)CC1 (stereo not drawn) | 56.1%
2 | CC(=O)N[C@@H](CNC(=O)c1cc(NC(=O)c2cc(NC(=O)c3cc(NC(=O)c4nccn4C)cn3C)cn2C)cn1C)CC(=O)Nc1cn(C)c(C(=O)Nc2cc(C(=O)Nc3cc(C(=O)Nc4cc(C(=O)NCCCN(C)CCCNC(=O)c5cccc(C(=O)O)c5)n(C)c4)n(C)c3)n(C)c2)n1 | 75.1%
3 | O=[N+]([O-])c1ccc(NS(=O)(=O)c2cc(Cl)ccc2Cl)c2ccccc12 | 78.9%
4 | CN1CCN(C(=O)/C=C/c2ccc([N+](=O)[O-])o2)CC1 | 63.7%
5 | CCn1cc(/C=C2\Oc3cc(OCC#N)ccc3C2=O)c2cc(OC)ccc21 | 54.2%
6 | S=c1ssnc1-c1ccccn1 | 15.4%
7 | COc1ccc2c(c1)nnc1c3cccnc3[nH]c21 | -10.2% (active)
8 | COc1cccc(/C=N/C(=S)NC2(C)C3CCC(C3)C2(C)C)c1O (stereo not drawn) | 69.9%
9 | CC1(C)Cc2c(Br)c(Br)c(Br)c(OCC(O)CN3CCN(c4ccccn4)CC3)c2O1 (stereo not drawn) | 85.8%
10 | O=C1OC(c2ccc(-c3ccccc3)cc2)=C/C1=C/C=C/c1ccccc1 | 102%
11 | CCCCCn1ncc(-c2c(O)c(O)cc3c(O)c(-c4c(C)cc5c(-c6cnn(CCCCC)n6)c(O)c(O)cc5c4O)c(C)cc23)n1 | 6.56% (active)
12 | CCC1S/C(=N\N=C(/C)c2cc3ccccc3o2)N(c2ccccc2)C1=O (stereo not drawn) | 100%
13 | CS(=O)(=O)OCC(COS(C)(=O)=O)C(c1ccccc1)c1ccccc1 | 107%
14 | CC(=O)c1cc2c(N)c(C(=O)Nc3cccc(Cl)c3)sc2nc1C | 93%
15 | ClC1c2ccccc2CCc2ccccc21 | 95.8%
16 | CCOC(=O)C(C)(CSSCC(C)(NC(=O)c1ccc2ccccc2c1)C(=O)OCC)NC(=O)c1ccc2ccccc2c1 (stereo not drawn) | 102%
17 | COc1ccccc1S(=O)(=O)Nc1ccc2c3c(cc(-c4ccoc4)nc13)C(=O)N2C | 70.6%
18 | CN1CCN(Cn2nc(-c3cc(Cl)cc(Cl)c3Cl)n(/N=C/c3ccc(Cl)cc3)c2=S)CC1 | 100%
19 | Cc1ccn2cc(Cc3cc(=O)oc4c3ccc3ccccc34)c(=O)nc2c1 | 95.5%
20 | C=C1C(=O)O[C@H]2[C@H]1CC/C(COC(=O)c1ccc(Br)cc1)=C\CC[C@@]1(C)O[C@@H]21 | -93.4% (active)

Row | SMILES | growth
21 | COc1cc2ncnc(Oc3ccc(NC(=O)Nc4ccc(CN5CCOCC5)c(C(F)(F)F)c4)c4ccccc34)c2cc1OC | -3.27% (active)
22 | Cc1cccc(NC(=O)CCc2ccc(N3C(N)=NC(N)=NC3(C)C)cc2)c1 | 101%
23 | CN(C)c1ncc(C#Cc2c(F)cccc2F)c2ccccc12 | 96.3%
24 | O=C(NC(=S)Nc1ccc(Cl)cc1)c1ccccc1 | 101%
25 | COc1cc2nc(C(=O)N3CCCCC3)cc(Nc3ccccc3)c2cc1OC | 96.4%
26 | Oc1ccc(O)c(-[n+]2ccccc2)c1 | 107%
27 | COc1cc2c(/C=C3/C(=O)Nc4ccc(O)cc43)c(Cl)n(Cc3cc(OC)c(OC)c(OC)c3)c2cc1C | 130%
28 | N#Cc1c(N)nc2c(c1N)C(c1ccc(Cl)cc1)C1=C(CCCC1=O)N2c1sc2c(c1C#N)CCCC2 (stereo not drawn) | 96.8%
29 | COc1ccc2c(c1)nnn1c3ncccc3c(N=O)c21 | -30.8% (active)
30 | COc1cc(NC(C)CCCN2C(=O)c3ccccc3C2=O)c2nc(C)ccc2c1OC (stereo not drawn) | 99.5%
31 | O=C(Nc1ccc(F)cc1)Nc1ccc(Cl)c([N+](=O)[O-])c1 | 4.79% (active)
32 | COc1cc(/C=C/C(=O)c2c(C)n([O-])c3cc(C)c(C)cc3[n+]2=O)cc(OC)c1OC | 69.2%
33 | CCC1S/C(=N\N=C(/C)c2cccs2)N(c2ccccc2)C1=O (stereo not drawn) | 113%
34 | O=C(Nc1cccc([N+](=O)[O-])c1)c1ccc2ccccc2c1O | 77.6%
35 | CC(C)(C)OC(=O)N1CCN(CCn2cc(C(F)(F)F)c3c(Cl)ncnc32)CC1 | 96.6%
36 | COc1cc(NC(C)CCCN2C(=O)c3ccccc3C2=O)c2ncccc2c1OC (stereo not drawn) | 97.9%
37 | CSc1nc(N)nc2c1ncn2C | 106%
38 | O=C1C(SCCO)=C(SCCO)C(=O)N1c1ccc(-c2ccccc2)cc1 | -99.5% (active)
39 | OCc1cnccc1NC12CC3CC(CC(C3)C1)C2 | 101%

system: A498 renal; assay: as above; settings: 10 µM unless noted

Row | SMILES | growth
40 | COc1ccccc1N1CCN(CC(O)COc2c(Br)c(Br)c(Br)c3c2OC(C)(C)C3)CC1 (stereo not drawn) | 55.9%
41 | CC(=O)N[C@@H](CNC(=O)c1cc(NC(=O)c2cc(NC(=O)c3cc(NC(=O)c4nccn4C)cn3C)cn2C)cn1C)CC(=O)Nc1cn(C)c(C(=O)Nc2cc(C(=O)Nc3cc(C(=O)Nc4cc(C(=O)NCCCN(C)CCCNC(=O)c5cccc(C(=O)O)c5)n(C)c4)n(C)c3)n(C)c2)n1 | 92.9%
42 | O=[N+]([O-])c1ccc(NS(=O)(=O)c2cc(Cl)ccc2Cl)c2ccccc12 | 23.9%
43 | CN1CCN(C(=O)/C=C/c2ccc([N+](=O)[O-])o2)CC1 | 76%
44 | CCn1cc(/C=C2\Oc3cc(OCC#N)ccc3C2=O)c2cc(OC)ccc21 | 62.4%
45 | S=c1ssnc1-c1ccccn1 | 13%
46 | COc1ccc2c(c1)nnc1c3cccnc3[nH]c21 | 40.3%
47 | COc1cccc(/C=N/C(=S)NC2(C)C3CCC(C3)C2(C)C)c1O (stereo not drawn) | 73.2%
48 | CC1(C)Cc2c(Br)c(Br)c(Br)c(OCC(O)CN3CCN(c4ccccn4)CC3)c2O1 (stereo not drawn) | 96.2%
49 | O=C1OC(c2ccc(-c3ccccc3)cc2)=C/C1=C/C=C/c1ccccc1 | 84.4%
50 | CCCCCn1ncc(-c2c(O)c(O)cc3c(O)c(-c4c(C)cc5c(-c6cnn(CCCCC)n6)c(O)c(O)cc5c4O)c(C)cc23)n1 | 53%
51 | CCC1S/C(=N\N=C(/C)c2cc3ccccc3o2)N(c2ccccc2)C1=O (stereo not drawn) | 136%
52 | CS(=O)(=O)OCC(COS(C)(=O)=O)C(c1ccccc1)c1ccccc1 | 93.3%
53 | CC(=O)c1cc2c(N)c(C(=O)Nc3cccc(Cl)c3)sc2nc1C | 37.4%
54 | ClC1c2ccccc2CCc2ccccc21 | 102%
55 | CCOC(=O)C(C)(CSSCC(C)(NC(=O)c1ccc2ccccc2c1)C(=O)OCC)NC(=O)c1ccc2ccccc2c1 (stereo not drawn) | 136%
56 | COc1ccccc1S(=O)(=O)Nc1ccc2c3c(cc(-c4ccoc4)nc13)C(=O)N2C | 71.7%
57 | CN1CCN(Cn2nc(-c3cc(Cl)cc(Cl)c3Cl)n(/N=C/c3ccc(Cl)cc3)c2=S)CC1 | 97.8%
58 | Cc1ccn2cc(Cc3cc(=O)oc4c3ccc3ccccc34)c(=O)nc2c1 | 111%
59 | C=C1C(=O)O[C@H]2[C@H]1CC/C(COC(=O)c1ccc(Br)cc1)=C\CC[C@@]1(C)O[C@@H]21 | 100%

Row | SMILES | growth
60 | COc1cc2ncnc(Oc3ccc(NC(=O)Nc4ccc(CN5CCOCC5)c(C(F)(F)F)c4)c4ccccc34)c2cc1OC | -11.3% (active)
61 | Cc1cccc(NC(=O)CCc2ccc(N3C(N)=NC(N)=NC3(C)C)cc2)c1 | 95.2%
62 | CN(C)c1ncc(C#Cc2c(F)cccc2F)c2ccccc12 | 100%
63 | O=C(NC(=S)Nc1ccc(Cl)cc1)c1ccccc1 | 103%
64 | COc1cc2nc(C(=O)N3CCCCC3)cc(Nc3ccccc3)c2cc1OC | 91%
65 | Oc1ccc(O)c(-[n+]2ccccc2)c1 | 108%
66 | COc1cc2c(/C=C3/C(=O)Nc4ccc(O)cc43)c(Cl)n(Cc3cc(OC)c(OC)c(OC)c3)c2cc1C | 24.9%
67 | N#Cc1c(N)nc2c(c1N)C(c1ccc(Cl)cc1)C1=C(CCCC1=O)N2c1sc2c(c1C#N)CCCC2 (stereo not drawn) | 100%
68 | COc1ccc2c(c1)nnn1c3ncccc3c(N=O)c21 | 31.9%
69 | COc1cc(NC(C)CCCN2C(=O)c3ccccc3C2=O)c2nc(C)ccc2c1OC (stereo not drawn) | 97.5%
70 | O=C(Nc1ccc(F)cc1)Nc1ccc(Cl)c([N+](=O)[O-])c1 | 25.7%
71 | COc1cc(/C=C/C(=O)c2c(C)n([O-])c3cc(C)c(C)cc3[n+]2=O)cc(OC)c1OC | 41.8%
72 | CCC1S/C(=N\N=C(/C)c2cccs2)N(c2ccccc2)C1=O (stereo not drawn) | 108%
73 | O=C(Nc1cccc([N+](=O)[O-])c1)c1ccc2ccccc2c1O | 41.9%
74 | CC(C)(C)OC(=O)N1CCN(CCn2cc(C(F)(F)F)c3c(Cl)ncnc32)CC1 | 103%
75 | COc1cc(NC(C)CCCN2C(=O)c3ccccc3C2=O)c2ncccc2c1OC (stereo not drawn) | 104%
76 | CSc1nc(N)nc2c1ncn2C | 119%
77 | O=C1C(SCCO)=C(SCCO)C(=O)N1c1ccc(-c2ccccc2)cc1 | 105%
78 | OCc1cnccc1NC12CC3CC(CC(C3)C1)C2 | 94.7%
